Results: publication PMC7862700, “An all-to-all approach to the identification of sequence-specific readers for epigenetic DNA modifications on cytosine”

What was measured:
Assay in all cases: DAPPL (digital affinity profiling via proximity ligation, sequencing); 10 mM Tris-HCl pH 7.5, 50 mM NaCl, 1 mM DTT, 4% glycerol, room temperature, 30 min; GST-TFs on glutathione beads, 16-mer random dsDNA library, 0.1% formaldehyde crosslink after washing; high values mean tight binding
FLI1 = biological target: T1, FLI1 (Homo sapiens, UniProt Q01543 1-452); details: protein: recombinant; tags: N-terminal GST; dsDNA, one strand shown
T1 sequence: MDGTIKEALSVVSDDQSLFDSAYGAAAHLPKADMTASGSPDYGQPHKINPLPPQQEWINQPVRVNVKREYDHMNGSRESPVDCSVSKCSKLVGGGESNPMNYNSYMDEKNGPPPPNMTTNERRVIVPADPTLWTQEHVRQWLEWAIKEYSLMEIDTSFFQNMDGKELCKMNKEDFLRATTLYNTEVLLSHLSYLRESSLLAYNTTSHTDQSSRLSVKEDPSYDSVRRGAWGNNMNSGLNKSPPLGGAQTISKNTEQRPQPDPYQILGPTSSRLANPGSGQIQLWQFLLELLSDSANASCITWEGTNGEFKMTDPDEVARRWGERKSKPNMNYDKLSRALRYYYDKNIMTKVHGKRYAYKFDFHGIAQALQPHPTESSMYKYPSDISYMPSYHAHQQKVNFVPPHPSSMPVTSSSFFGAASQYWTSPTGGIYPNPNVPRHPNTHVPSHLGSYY
Outline: (§1)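 The binding signal reported is, for every hexamer, its read frequency for a factor over its read frequency for the tag-only sample. Reads came from pools of yeast-expressed, GST-fused human transcription factors on glutathione beads, barcoded with DNA and mixed with that sample, which were incubated with 200 nmole of a random double-stranded 16-mer DNA library in Tris/NaCl/DTT/glycerol buffer at room temperature for 30 min. After washing, the pools were crosslinked with 0.1% formaldehyde, proximity-ligated with BsaI/T4 ligase for 1 h at 37 °C, PCR-amplified and sequenced on an Illumina NextSeq500.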

ELK1 = biological target: T2, ELK1 (Homo sapiens, UniProt P19419 1-428); details: protein: recombinant; tags: N-terminal GST; dsDNA, one strand shown
T2 sequence: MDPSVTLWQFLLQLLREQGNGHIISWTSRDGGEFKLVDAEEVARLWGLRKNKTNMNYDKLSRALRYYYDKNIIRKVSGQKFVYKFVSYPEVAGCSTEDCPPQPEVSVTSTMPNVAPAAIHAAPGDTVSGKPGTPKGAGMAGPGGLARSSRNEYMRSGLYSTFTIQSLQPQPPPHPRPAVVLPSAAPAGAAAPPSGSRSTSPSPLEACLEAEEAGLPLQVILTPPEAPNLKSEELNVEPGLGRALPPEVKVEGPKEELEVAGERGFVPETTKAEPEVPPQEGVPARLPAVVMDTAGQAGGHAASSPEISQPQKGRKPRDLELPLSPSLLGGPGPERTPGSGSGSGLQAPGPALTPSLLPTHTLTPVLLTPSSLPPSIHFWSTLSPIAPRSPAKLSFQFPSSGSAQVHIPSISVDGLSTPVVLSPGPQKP
Outline: as §1

GABPA = biological target: T3, GABPA (Homo sapiens, UniProt Q06546 1-454); details: protein: recombinant; tags: N-terminal GST; dsDNA, one strand shown
T3 sequence: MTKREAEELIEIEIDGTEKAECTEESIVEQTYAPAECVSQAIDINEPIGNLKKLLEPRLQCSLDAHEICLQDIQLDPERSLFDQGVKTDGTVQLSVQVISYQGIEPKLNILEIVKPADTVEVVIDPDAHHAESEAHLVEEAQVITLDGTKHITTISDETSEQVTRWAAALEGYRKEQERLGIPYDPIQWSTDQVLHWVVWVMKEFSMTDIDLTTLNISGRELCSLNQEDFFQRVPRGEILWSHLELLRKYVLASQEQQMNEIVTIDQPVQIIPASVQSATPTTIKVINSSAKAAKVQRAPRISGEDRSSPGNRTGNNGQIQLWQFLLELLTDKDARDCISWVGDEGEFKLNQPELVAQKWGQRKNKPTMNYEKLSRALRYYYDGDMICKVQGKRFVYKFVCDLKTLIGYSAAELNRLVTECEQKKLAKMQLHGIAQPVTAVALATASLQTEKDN
Outline: as §1

ERG = biological target: T4, ERG (Homo sapiens, UniProt P11308 1-479); details: protein: recombinant; tags: N-terminal GST; dsDNA, one strand shown
T4 sequence: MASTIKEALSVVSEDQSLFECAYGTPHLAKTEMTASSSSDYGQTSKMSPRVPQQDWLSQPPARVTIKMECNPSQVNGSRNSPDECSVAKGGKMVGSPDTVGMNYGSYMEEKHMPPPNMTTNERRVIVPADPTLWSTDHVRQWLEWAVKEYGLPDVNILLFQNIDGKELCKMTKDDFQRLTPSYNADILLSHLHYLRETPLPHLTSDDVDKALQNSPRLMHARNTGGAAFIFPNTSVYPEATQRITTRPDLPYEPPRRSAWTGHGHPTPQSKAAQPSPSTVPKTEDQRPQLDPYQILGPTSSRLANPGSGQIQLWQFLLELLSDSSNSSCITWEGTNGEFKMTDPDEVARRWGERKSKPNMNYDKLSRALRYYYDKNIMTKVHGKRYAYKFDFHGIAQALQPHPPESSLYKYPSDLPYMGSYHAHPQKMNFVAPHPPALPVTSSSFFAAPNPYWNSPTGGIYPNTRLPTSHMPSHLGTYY
Outline: as §1

ELF1 = ELF1 (Homo sapiens, UniProt P32519 1-619); details: protein: recombinant; tags: N-terminal GST; dsDNA, one strand shown
Outline: as §1

EHF = biological target: T5, EHF (Homo sapiens, UniProt Q9NZC4 1-300); details: protein: recombinant; tags: N-terminal GST; dsDNA, one strand shown
T5 sequence: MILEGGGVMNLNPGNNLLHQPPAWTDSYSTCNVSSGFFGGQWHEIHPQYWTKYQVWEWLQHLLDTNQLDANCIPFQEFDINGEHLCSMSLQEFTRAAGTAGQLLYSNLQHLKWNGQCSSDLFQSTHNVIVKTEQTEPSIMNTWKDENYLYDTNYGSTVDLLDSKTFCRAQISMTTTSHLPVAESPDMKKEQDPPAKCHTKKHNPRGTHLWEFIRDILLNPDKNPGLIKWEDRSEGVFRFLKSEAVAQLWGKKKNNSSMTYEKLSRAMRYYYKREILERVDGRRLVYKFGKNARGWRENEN
Outline: as §1

SPI1 = SPI1 (Homo sapiens, UniProt P17947 1-270); details: protein: recombinant; tags: N-terminal GST; dsDNA, one strand shown
Outline: as §1

SPIB = SPIB (Homo sapiens, UniProt Q01892 1-262); details: protein: recombinant; tags: N-terminal GST; dsDNA, one strand shown
Outline: as §1

ELK3 = biological target: T6, ELK3 (Homo sapiens, UniProt P41970 1-407); details: protein: recombinant; tags: N-terminal GST; dsDNA, one strand shown
T6 sequence: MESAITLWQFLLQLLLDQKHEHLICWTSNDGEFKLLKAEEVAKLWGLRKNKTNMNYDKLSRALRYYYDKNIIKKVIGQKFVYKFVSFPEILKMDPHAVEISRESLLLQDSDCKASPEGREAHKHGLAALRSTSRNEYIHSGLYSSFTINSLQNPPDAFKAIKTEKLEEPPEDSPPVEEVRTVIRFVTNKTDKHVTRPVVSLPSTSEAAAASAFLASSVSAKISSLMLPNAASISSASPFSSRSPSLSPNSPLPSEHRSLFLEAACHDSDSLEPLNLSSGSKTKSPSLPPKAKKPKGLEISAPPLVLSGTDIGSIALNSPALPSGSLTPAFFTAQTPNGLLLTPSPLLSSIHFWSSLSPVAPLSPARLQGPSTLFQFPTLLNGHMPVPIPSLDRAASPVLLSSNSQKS
Outline: as §1

FEV = biological target: T7, FEV (Homo sapiens, UniProt Q99581 1-238); details: protein: recombinant; tags: N-terminal GST; dsDNA, one strand shown
T7 sequence: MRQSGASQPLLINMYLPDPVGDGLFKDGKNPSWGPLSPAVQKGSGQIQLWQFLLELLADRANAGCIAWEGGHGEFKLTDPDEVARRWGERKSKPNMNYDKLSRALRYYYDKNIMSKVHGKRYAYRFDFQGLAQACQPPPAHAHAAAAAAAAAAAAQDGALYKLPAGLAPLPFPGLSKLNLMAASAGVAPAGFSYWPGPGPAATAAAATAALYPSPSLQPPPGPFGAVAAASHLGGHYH
Outline: as §1

ETV5 = ETV5 (Homo sapiens, UniProt P41161 1-510); details: protein: recombinant; tags: N-terminal GST; dsDNA, one strand shown
Outline: as §1

HSF1 = HSF1 (Homo sapiens, UniProt Q00613 1-529); details: protein: recombinant; tags: N-terminal GST; chain copies: 3; dsDNA, one strand shown
Outline: as §1

ELF4 = ELF4 (Homo sapiens, UniProt Q99607 1-663); details: protein: recombinant; tags: N-terminal GST; dsDNA, one strand shown
Outline: as §1

ELK4 = biological target: T8, ELK4 (Homo sapiens, UniProt P28324-2 1-405); details: protein: recombinant; tags: N-terminal GST; dsDNA, one strand shown
T8 sequence: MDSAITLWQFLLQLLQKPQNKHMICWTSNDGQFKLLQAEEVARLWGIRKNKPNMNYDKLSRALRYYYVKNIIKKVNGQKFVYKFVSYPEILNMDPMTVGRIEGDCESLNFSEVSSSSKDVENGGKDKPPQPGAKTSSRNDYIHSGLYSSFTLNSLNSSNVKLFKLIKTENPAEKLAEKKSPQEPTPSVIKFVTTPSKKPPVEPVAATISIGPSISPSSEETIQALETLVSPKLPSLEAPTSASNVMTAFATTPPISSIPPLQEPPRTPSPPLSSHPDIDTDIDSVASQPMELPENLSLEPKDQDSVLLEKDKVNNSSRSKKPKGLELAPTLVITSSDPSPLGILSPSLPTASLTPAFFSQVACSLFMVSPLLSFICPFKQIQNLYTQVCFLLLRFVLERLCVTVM
Outline: as §1

ETV2 = biological target: T9, ETV2 (Homo sapiens, UniProt O00321 1-342); details: protein: recombinant; tags: N-terminal GST; dsDNA, one strand shown
T9 sequence: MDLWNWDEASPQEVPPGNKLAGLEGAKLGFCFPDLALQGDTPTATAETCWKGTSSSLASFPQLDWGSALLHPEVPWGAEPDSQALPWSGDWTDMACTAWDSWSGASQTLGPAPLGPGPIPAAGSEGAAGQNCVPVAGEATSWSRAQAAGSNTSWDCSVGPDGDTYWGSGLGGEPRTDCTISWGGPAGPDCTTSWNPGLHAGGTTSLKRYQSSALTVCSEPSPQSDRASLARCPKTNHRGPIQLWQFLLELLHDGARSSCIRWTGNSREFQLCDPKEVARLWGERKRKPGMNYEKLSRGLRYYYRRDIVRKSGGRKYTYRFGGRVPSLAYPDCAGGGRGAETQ
Outline: as §1

ELF3 = biological target: T10, ELF3 (Homo sapiens, UniProt P78545 1-371); details: protein: recombinant; tags: N-terminal GST; dsDNA, one strand shown
T10 sequence: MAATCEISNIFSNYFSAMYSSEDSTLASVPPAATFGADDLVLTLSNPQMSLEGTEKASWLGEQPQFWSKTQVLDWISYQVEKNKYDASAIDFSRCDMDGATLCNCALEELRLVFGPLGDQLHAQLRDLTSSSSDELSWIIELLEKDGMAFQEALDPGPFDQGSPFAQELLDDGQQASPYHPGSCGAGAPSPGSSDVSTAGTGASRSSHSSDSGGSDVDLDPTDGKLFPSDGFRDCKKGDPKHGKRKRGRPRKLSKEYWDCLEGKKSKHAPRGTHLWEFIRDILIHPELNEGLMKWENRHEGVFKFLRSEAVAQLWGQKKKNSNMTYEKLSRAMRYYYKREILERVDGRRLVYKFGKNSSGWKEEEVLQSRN
Outline: as §1

CRX = CRX (Homo sapiens, UniProt O43186 1-299); details: protein: recombinant; tags: N-terminal GST; dsDNA, one strand shown
Outline: as §1

ETV1 = ETV1 (Homo sapiens, UniProt P50549 1-477); details: protein: recombinant; tags: N-terminal GST; dsDNA, one strand shown
Outline: as §1

Sequence of ELF1 (P32519 whole entry): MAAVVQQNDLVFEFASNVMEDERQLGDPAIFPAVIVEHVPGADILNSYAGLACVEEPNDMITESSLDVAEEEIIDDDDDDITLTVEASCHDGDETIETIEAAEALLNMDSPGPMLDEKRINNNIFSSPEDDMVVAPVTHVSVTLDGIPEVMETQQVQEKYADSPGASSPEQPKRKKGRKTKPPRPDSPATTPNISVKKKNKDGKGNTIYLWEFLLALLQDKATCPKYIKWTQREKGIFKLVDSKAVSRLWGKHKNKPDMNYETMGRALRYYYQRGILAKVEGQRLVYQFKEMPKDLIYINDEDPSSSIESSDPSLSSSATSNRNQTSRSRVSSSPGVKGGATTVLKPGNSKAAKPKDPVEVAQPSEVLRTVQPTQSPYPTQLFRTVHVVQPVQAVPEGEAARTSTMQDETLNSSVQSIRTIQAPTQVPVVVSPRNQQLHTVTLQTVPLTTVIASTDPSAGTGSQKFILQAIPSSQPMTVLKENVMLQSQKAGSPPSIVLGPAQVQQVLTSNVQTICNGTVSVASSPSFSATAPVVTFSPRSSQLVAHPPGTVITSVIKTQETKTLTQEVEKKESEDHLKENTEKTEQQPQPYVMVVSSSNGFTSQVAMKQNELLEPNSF
Sequence of HSF1 (Q00613 whole entry): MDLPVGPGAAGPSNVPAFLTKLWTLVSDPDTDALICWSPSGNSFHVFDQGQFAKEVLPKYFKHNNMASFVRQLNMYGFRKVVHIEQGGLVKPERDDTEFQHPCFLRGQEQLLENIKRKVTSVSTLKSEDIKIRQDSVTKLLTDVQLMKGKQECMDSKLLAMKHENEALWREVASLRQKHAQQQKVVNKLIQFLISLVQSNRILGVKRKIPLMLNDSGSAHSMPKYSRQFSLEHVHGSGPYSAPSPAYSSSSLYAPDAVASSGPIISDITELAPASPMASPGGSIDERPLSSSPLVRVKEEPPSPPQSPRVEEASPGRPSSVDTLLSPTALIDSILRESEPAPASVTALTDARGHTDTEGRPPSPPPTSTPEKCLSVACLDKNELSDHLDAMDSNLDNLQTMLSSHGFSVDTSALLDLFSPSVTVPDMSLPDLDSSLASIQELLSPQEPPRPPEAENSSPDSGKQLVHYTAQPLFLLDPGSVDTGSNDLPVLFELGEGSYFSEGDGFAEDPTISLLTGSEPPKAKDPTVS
Sequence of SPIB (Q01892 whole entry): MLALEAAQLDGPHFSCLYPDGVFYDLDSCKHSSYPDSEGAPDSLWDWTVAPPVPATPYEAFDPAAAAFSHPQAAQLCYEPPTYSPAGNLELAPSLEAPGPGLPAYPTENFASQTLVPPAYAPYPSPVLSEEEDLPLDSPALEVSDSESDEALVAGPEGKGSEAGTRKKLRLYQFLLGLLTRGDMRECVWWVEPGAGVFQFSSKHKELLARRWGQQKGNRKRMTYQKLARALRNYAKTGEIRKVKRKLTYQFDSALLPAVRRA
Sequence of ELF4 (Q99607 whole entry): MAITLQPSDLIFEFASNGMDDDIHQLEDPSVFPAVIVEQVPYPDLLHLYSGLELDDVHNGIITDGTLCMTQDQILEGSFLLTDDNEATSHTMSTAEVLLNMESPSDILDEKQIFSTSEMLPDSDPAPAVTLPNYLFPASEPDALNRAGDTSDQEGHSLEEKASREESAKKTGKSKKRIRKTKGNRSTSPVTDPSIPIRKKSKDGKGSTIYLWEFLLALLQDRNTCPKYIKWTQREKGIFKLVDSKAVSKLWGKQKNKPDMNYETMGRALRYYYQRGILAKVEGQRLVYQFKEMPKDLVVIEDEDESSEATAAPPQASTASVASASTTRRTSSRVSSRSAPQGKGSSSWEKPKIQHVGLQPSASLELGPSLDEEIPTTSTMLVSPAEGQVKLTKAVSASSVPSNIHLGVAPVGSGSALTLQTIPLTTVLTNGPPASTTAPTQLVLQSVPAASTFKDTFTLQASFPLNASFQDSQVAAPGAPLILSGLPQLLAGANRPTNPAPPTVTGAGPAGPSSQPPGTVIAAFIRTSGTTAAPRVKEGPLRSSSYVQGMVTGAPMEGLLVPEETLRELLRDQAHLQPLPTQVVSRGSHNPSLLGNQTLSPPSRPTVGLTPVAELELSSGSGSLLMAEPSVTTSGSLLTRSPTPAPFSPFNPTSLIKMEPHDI
Sequence of CRX (O43186 whole entry): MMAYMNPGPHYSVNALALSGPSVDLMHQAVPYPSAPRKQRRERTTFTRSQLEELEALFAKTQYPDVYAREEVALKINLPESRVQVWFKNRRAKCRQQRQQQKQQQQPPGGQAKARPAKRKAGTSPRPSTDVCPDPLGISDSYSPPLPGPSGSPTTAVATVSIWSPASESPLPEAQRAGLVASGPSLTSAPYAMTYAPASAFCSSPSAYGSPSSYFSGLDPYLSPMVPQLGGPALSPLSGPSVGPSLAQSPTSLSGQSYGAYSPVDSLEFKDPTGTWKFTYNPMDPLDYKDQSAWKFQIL
Sequence of ETV5 (P41161 whole entry): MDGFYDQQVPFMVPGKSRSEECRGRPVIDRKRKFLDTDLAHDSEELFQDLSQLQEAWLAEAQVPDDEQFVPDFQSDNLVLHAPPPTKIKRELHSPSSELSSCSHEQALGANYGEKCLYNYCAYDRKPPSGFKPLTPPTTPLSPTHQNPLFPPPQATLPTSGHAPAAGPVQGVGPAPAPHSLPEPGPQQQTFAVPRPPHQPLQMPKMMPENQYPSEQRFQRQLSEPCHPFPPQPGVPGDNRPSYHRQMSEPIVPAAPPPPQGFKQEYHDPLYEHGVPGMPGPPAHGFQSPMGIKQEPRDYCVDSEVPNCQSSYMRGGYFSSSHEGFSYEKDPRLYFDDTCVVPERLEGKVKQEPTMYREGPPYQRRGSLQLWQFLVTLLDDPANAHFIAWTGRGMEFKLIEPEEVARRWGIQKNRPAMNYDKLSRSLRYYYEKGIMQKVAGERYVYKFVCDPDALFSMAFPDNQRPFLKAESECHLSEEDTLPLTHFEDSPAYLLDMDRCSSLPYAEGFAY
Sequence of ETV1 (P50549 whole entry): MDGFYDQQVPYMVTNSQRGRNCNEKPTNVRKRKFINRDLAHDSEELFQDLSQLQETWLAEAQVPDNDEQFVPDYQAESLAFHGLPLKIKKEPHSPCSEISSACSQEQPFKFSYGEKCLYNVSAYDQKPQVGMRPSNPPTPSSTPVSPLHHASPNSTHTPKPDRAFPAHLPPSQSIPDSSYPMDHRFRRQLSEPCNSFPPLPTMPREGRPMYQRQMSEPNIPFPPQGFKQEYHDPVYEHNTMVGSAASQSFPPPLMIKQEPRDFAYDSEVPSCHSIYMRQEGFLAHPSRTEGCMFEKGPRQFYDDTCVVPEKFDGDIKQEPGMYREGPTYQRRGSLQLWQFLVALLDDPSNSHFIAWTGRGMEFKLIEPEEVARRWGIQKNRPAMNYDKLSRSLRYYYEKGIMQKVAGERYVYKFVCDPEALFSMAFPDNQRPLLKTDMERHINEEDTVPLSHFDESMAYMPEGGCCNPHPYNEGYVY

**Q.** What does the source list for TAGTGT?
**A.** binding signal (FLI1): 1.17 fold enrichment (6-mer frequency, TF over GST control); binding signal (ELK1): 1.16 fold enrichment (6-mer frequency, TF over GST control); binding signal (GABPA): 1.14 fold enrichment (6-mer frequency, TF over GST control); binding signal (ERG): 1.02 fold enrichment (6-mer frequency, TF over GST control); binding signal (ELF1): 1.14 fold enrichment (6-mer frequency, TF over GST control); binding signal (EHF): 1.11 fold enrichment (6-mer frequency, TF over GST control); binding signal (SPI1): 1.12 fold enrichment (6-mer frequency, TF over GST control); binding signal (SPIB): 1.14 fold enrichment (6-mer frequency, TF over GST control); binding signal (ELK3): 1.08 fold enrichment (6-mer frequency, TF over GST control); binding signal (FEV): 1.02 fold enrichment (6-mer frequency, TF over GST control); binding signal (ETV5): 1.12 fold enrichment (6-mer frequency, TF over GST control); binding signal (HSF1): 1.15 fold enrichment (6-mer frequency, TF over GST control); binding signal (ELF4): 1.11 fold enrichment (6-mer frequency, TF over GST control); binding signal (ELK4): 1.4 fold enrichment (6-mer frequency, TF over GST control); binding signal (ETV2): 1.06 fold enrichment (6-mer frequency, TF over GST control); binding signal (ELF3): 1.21 fold enrichment (6-mer frequency, TF over GST control); binding signal (CRX): 1.29 fold enrichment (6-mer frequency, TF over GST control); binding signal (ETV1): 1.21 fold enrichment (6-mer frequency, TF over GST control)
